Screening results from PubChem BioAssay.
TGFb inhibitor = inhibitors of TGF-b signaling. HepG2 CAGA-GFP TGF-b/SMAD3 reporter, GFP fluorescence, 18 h; TGF-beta stimulated, 500 pg/mL final. AID 588855. actives 1.2% (n = 410,000). Potency, µM (top dose mostly 46.1 µM), most hits filed as inhibitors; further: nearly all actives have a fitted effect of over 65% in size
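Per well, imaged GFP fluorescence of HEPG2 CAGA-GFP cells gives the signal; cells get compound, then TGF-beta (500 pg/mL final), 18 h at 37 degrees C; %Activity versus -TGF-beta and +DMSO controls.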
ATXN viability = cell viability loss in ATXN counter-screen; actives 0.49% (n = 400,000); AID 651635; Potency, µM (series often up to 56.7 µM), usual class: cytotoxic; S2 cells (HEK-293 line with an ATXN2-luciferase reporter) viability, CellTiter-Fluor protease fluorescence, 24 h; further: nearly all actives have a fitted effect of over 40% in size
ATXN2 expr inh = ATXN2 expression inhibition; Potency, µM (doses to about 57 µM), hits mostly inhibitors; HEK-293 ATXN2-luciferase reporter, luminescence, 24 h; actives 0.72% (n = 360,000); further: nearly all actives have a fitted effect of over 55% in size
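ATXN2-luciferase reporter cells (luciferase flanked by upstream and downstream ATXN2 gene portions) were treated 24 h at 37 °C with compounds at up to 57 uM. SteadyGlo luminescence gave expression; GF-AFC fluorescence gave viability.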
HT1080 IDH1KD tx = HT-1080 IDH1 knockdown cell toxicity (counter line); HT-1080 IDH1 knockdown viability, ATP luminescence, 48 h; Potency, µM (doses to about 46.1 µM), actives largely listed as cytotoxic; actives 2% (n = 360,000)
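Assay cells: HT-1080 with IDH1 knockdown, 750 per well, RPMI/5% FBS. Exposure: 48 h at 37 °C following 2 h pre-incubation. Read: CellTiter-Glo luminescence; fitted concentration-response, curve class assigned.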
HT1080-NT tox = kills 2HG-producing HT-1080-NT fibrosarcoma cells; Potency, µM (doses to about 46.1 µM), actives largely listed as cytotoxic; HT-1080-NT fibrosarcoma viability, CellTiter-Glo ATP luminescence, 48 h; AID 686970; actives 1.6% (n = 360,000);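 further: NT is the 2HG producing partner of a matched IDH1 knockdown line; nearly all actives have a fitted effect of over 55% in size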
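Luminescent CellTiter-Glo readout after 48 hours of compound exposure at 37 degrees C defined viability of HT-1080-NT cells. Activity was normalized to DMSO wells and cell-free media wells; concentration-response curves were fitted and assigned curve classes.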
HepG2 tox = kills HepG2 cells in TGF-b inhibitor counter-screen | actives 0.76% (n = 410,000) | Potency, µM (highest dose often 46.1 µM), hits mostly cytotoxic | HepG2 CAGA-GFP viability, ATP luminescence, 18 h
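HepG2 CAGA-GFP cells (1000/well, DMEM with 1% FBS) received compound, then TGF-beta at 500 pg/mL final, and were incubated 18 hours at 37 degrees C. Viability was read by CellTiter-Glo luminescence. Media-only wells were set as complete cell-killing and DMSO as no toxicity.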
A number is an active result; 0 = inactive; ? = inconclusive; - = not tested or not shown; ! = a repeat was not active; [ ] = remark or other dose. Hits are enriched below; roughly 3.8% of the tested compounds scored in any of these assays. The call rests on the fitted dose curve; in most records, active means well fitted curve in the direction sought with a large enough effect; inconclusive means small, poorly fitted or top-dose-only effect, or another doubt; inactive means no such curve, though single readings can be large; an effect the other way counts as inactive or inconclusive.

SMILES | TGFb inhibitor | ATXN viability | ATXN2 expr inh | HT1080 IDH1KD tx | HT1080-NT tox | HepG2 tox
Cc1c(N/N=C(\C#N)C(=O)c2ccccc2)c(=O)n(-c2ccccc2)n1C | 0 | ? | 14.1µM | ? | 0 | 0
CN(C)c1ccc(C(=O)NCCCCCCC(=O)NO)cc1 | - | - | 0 | - | - | -
COc1ccc(CCNC(=O)CCc2c(C)nc3c(c(C)nn3-c3ccc(C)c(C)c3)c2C)cc1OC | 0 | 0 | 0 | - | - | 0
Cc1ccc(CN2CCc3nc(N4CCN(c5ccccc5F)CC4)ncc3C2)s1 | ? | 0 | 0 | - | - | 0
Nc1nc[nH]c(=O)c1N | 0 | - | - | - | - | 0
Cc1ccc(-n2nc3c(N4CCC(C(=O)NCCc5ccccc5C)CC4)nnc(C)c3c2C)cc1 | 4.47µM! | ? | ? | 0 | 0 | 0
COc1ccc(C(=O)Nc2ncc3c(n2)CC(C)CC3=O)cc1 (stereo not drawn) | 0 | 0 | 0 | 0 | 0 | 0
Fc1ccc(Nc2ncnc3c2nc2n3CCCCC2)c(F)c1 | 0 | 0 | 0 | - | - | 0
Cc1ccccc1CN1CCc2cc([N+](=O)[O-])ccc21 | 0 | 0 | ? | 0 | 0 | 13µM
CN(C)CC(c1ccccc1)c1ccccc1 | 0 | 0 | 0 | 0 | 0 | 0
CC1C(=O)C(C)C(c2cc(Cl)ccc2O)NC1c1cc(Cl)ccc1O (stereo not drawn) | ? | - | 25.1µM | 23.1µM | 16.4µM | 0
COc1ccc2c(c1)OC(C)CN(CCNC(=O)c1cc3cc(F)ccc3[nH]1)C2 (stereo not drawn) | - | 0 | - | - | - | -
O=C(N/N=C/c1ccc([N+](=O)[O-])o1)c1cc(-c2ccc(-c3ccccc3)cc2)nc2ccccc12 | 0 | ? | ? | ? | ? | 0
COc1ccc(N2CCc3c(C)nc4c(OC)cc(OC)cc4c32)c(OC)c1 | 0 | ? | ? | ? | ? | 0
COc1ccc(C[C@H]2CN3C(=NC[C@H]3Cc3ccccc3)N2CCNC(=O)c2ccc(C)c(Br)c2)cc1 | ? | 28µM | ? | ? | 0 | 0
O=C(C#Cc1ccccc1)c1cccc([N+](=O)[O-])c1 | ? | - | 22µM | ? | 0 | 0
CC1CCC(C(C)C)C(OCC(O)CNC(C)c2ccccc2)C1 (stereo not drawn) | ? | ? | ? | ? | 15µM | 0
COc1cc(OC)cc(C(=O)N/N=C/c2ccc(OC)c(COc3ccc(F)cc3)c2)c1 | ? | ? | 0 | 5.17µM | ? | 0
Cc1ccc(-c2nc3c(C)cc(Br)cn3c2Cc2ccsc2)cc1 | ? | ? | 0 | 16µM | ? | 0
Cc1ccc(C(=O)N/C(=C\c2ccc([N+](=O)[O-])cc2)C(=O)NCCc2ccccc2)cc1 | 0 | 0 | 0 | 11µM | ? | 0
CC(C)CCOP(=O)(c1ccc(N(C)C)cc1)C(Nc1ccccc1)c1ccc(N(C)C)cc1 (stereo not drawn) | ? | 0 | - | 0 | 0 | 0
CCCCCOC(=O)C1=C(C)Nc2nnnn2C1c1ccccc1Cl (stereo not drawn) | ? | 0 | 0 | 20.6µM | 13µM | 0
NC(=O)Cn1c(=O)n(CCCCCC(=O)NCc2ccccc2)c(=O)c2sccc21 | 0 | 0 | 0 | - | - | 0
Fc1ccc(NC(=S)NN=C2CCCCCC2)cc1 | ? | 0 | 0 | 10µM | 8.9µM | 0
O=C(CCCc1ccccc1)Nc1ccnn1C1CCN(Cc2ccccn2)CC1 | 0 | 0 | 0 | 0 | 0 | 0
SMILES | TGFb inhibitor | ATXN viability | ATXN2 expr inh | HT1080 IDH1KD tx | HT1080-NT tox | HepG2 tox
O=C(N/N=C/c1ccc(-c2ccccc2Cl)o1)c1ccccc1 | 0 | 0 | 0 | ? | 0 | 0
CC(NC(=O)C1CCN(Cc2ccc(Oc3ccccc3)cc2)CC1)c1cccc2ccccc12 (stereo not drawn) | ? | ? | 0 | 10.3µM | ? | 0
COc1ccccc1NC(=O)Nc1nc(C(N)Cc2ccccc2)cs1 (stereo not drawn) | ? | ? | ? | ? | 23µM | 0
CC1CCN(S(=O)(=O)c2ccc3nc(NCc4ccc(N(C)C)cc4)ccc3c2)CC1 | ? | ? | ? | - | - | 0
CC1(C)S[C@@H]2[C@H](NC(=O)Cc3ccccc3)C(=O)N2[C@H]1C(=O)O (tested in a mixture with another compound) | - | 0 | 0 | - | - | -
CCCNC(=O)c1cn(CC)c2cc(N3CCN(C(=O)c4ccco4)CC3)c(F)cc2c1=O | 0 | 0 | - | 0 | 0 | 0
CC1CCN(S(=O)(=O)c2ccc3nc(NCc4ccc(F)cc4)ccc3c2)CC1 | 13µM | ? | 0 | - | - | 0
CC(C)(C)n1ncc2c(=O)n(Cc3c(Cl)ccc(Cl)c3Cl)cnc21 | 0 | - | - | - | - | 0
C/C(=N\N=C(N)N)c1ccc(Cl)cc1Cl | ? | 0 | ? | 21µM | 13µM | 0
CCc1nnc(SCc2nc(-c3cccc(Cl)c3)oc2C)c2cc3sc(C)cc3n12 | ? | - | - | - | - | 0
CCC(C=C[C@@H]1OC(=O)C=C[C@H]1C)=C[C@H](C)CC=CC(C)=C[C@@H](C)C(=O)[C@@H](C)[C@H](O)[C@@H](C)CC(C)=CC(=O)O | - | - | 0.13µM | - | - | -
COc1cc2nc(N3CCN(C(=O)OCc4ccccc4)[C@H](C(=O)NC(C)(C)C)C3)nc(N)c2cc1OC | 0 | ? | 0 | ? | 18µM | 0
CNC1[C@H](O)C(O[C@@H]2C(O)C(O[C@H]3O[C@H]([C@@H](C)NC)CC[C@H]3N)[C@@H](N)C[C@H]2N)OC[C@]1(C)O (stereo partly drawn) | - | - | 0 | - | - | -
CCOC(=O)CN1CCCC1=O | - | 0 | 0 | - | - | -
CCCC[n+]1ccn(C2=C([O-])c3ccccc3C(=O)/C2=N\S(=O)(=O)c2ccccc2)c1 | 8.9µM | ? | ? | 16µM | 11µM | 11µM
CC(C)C(C(=O)Nc1nccs1)N1C(=O)c2ccccc2C1=O (stereo not drawn) | 0 | 0 | 0 | 0 | 0 | 6.31µM
COc1ccc(NC(=O)CCCS(=O)(=O)c2nc(-c3ccccc3OC)cc(C(F)(F)F)n2)c(OC)c1 | 0 | 0 | 0 | - | - | 0
CC(=O)N1CCN(C(=O)CCc2nc3ccccc3c(=O)[nH]2)CC1 | 0 | 0 | 0 | 0 | 0 | 0
Cc1ccc(NC2=NC3(CCCC3)N=C(N)N2)c(C)c1 | 0 | 0 | 0[11.3 µM] | 16µM | 18µM | 0
CCn1c(CC2C(=O)N(C)c3ccc(Br)cc32)nc2ccccc2c1=O (stereo not drawn) | ? | - | - | - | - | 0
CC(C)(C)C1CCC2(CC1)C(C#N)=C(SCC(=O)Nc1ccccc1)NC(=O)C2C#N (stereo not drawn) | 7.1µM | ? | ? | ? | 15µM | 10µM
Cc1ccccc1C(c1ncccc1C)N(C)C(=O)C1CCN(CCOc2ccc(Cl)cc2Cl)CC1 (stereo not drawn) | ? | 25µM | ? | 23µM | ? | 0
COc1ccc(OC)c(S(=O)(=O)Nc2cccc(-c3ccc(N4CCCCC4)nn3)c2)c1 | 0 | 0 | 0 | - | - | 0
COc1ccc(-c2csc(N3CCN(c4cc(C)nc5ccccc45)CC3)n2)cc1OC | ? | 10µM | ? | 16µM | ? | 11µM
CSC1=NC(C(Cl)(Cl)Cl)N=C(c2ccc(C)cc2)N1 (stereo not drawn) | ? | ? | 0 | 0.651µM | 0.366µM | 0
CC1(C)CC(=O)C2=C(C1)NC(SCC(=O)Nc1ccccc1)=C(C#N)C21CCCCC1 | ? | 0 | 0 | 0 | ? | 0
O=c1[nH]c2ccc(NCc3ccccc3OCc3ccc(Cl)cc3)cc2[nH]1 | ? | ? | ? | ? | 16µM | 0
